Rows were chosen to be rich in hits. Some 21% of all compounds tested hit in one or more screens of this group.
D3 ag: qHTS of D3 Dopamine Receptor Agonist: qHTS | D3R DiscoveRx beta-arrestin cells, luminescence, 90 min | D(3) dopamine receptor (Homo sapiens), P35462 | max activation, % | 0.58% of 410,000 active; in the data active = max activation above about 30%
Target sequence (P35462 whole entry, looked up): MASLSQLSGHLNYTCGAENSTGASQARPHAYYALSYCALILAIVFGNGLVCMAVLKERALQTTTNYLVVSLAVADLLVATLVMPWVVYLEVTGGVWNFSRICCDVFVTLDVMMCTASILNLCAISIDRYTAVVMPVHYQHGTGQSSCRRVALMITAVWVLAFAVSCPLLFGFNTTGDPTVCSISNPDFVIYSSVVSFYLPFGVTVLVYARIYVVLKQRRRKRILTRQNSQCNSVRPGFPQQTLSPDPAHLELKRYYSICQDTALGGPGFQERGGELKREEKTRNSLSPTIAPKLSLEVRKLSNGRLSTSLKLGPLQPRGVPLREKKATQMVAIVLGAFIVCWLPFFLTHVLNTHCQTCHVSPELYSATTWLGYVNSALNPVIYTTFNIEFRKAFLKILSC
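Agonist mode: compounds and dopamine controls were applied to plated cells for 90 min at 37 degrees C after an overnight attachment at 1500 cells/well. Luminescent read-out followed 30 - 60 minutes at room temperature with DiscoveRx detection reagent.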
D3 antag: qHTS of D3 Dopamine Receptor Antagonist: qHTS; 2.5% of 360,000 active; D3R cells, DiscoveRx beta-arrestin luminescence, antagonist mode; active compounds read low; max response, negative = inhibition, %; D(3) dopamine receptor (Homo sapiens), P35462; in the data active = max response below about -50%; inconclusive = no clear call, values can overlap the other calls
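Cells expressing the human receptor were seeded at 1500 cells/well, incubated overnight at 37 degrees C in 5% CO2, then exposed to library compounds with dopamine controls for 90 minutes at 37 degrees C before luminescent detection.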
ClpP mod: qHTS Assay for Activators of ClpP | ATP-dependent Clp protease proteolytic subunit (Bacillus subtilis (strain 168)), P80244 | purified B. subtilis ClpP, FRET peptide cleavage, 20 min | Potency, µM (series often up to 57.5 µM) | 1.9% of 340,000 active; active = well fitted falling curve with a large enough effect; inconclusive = small, poorly fitted or top-dose-only effect; inactive = no such curve, though single readings can be large or run the other way; note: the source files actives as falling curves though it sought activators and does not explain the sign; nearly all actives have a fitted effect of over 65% in size
Target sequence (P80244 whole entry, looked up): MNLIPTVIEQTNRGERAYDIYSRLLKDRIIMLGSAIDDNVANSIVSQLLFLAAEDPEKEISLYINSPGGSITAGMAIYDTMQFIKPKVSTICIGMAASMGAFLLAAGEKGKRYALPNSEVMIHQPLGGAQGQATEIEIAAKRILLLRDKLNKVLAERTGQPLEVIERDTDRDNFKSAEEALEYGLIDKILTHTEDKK
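Purified B. subtilis ClpP, 10 microg/mL final in Tris/HCl pH8 with KCl, BSA, glycerol and Tween-20, cleaved an Abz/nitrotyrosine-quenched decapeptide. Fluorescence (ex 320, em 430) was read at 0 and 20 min at room temperature. Delta was normalized to 5.8 microM ADEP and DMSO/no-enzyme controls.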
IL-1B inflam inh: qHTS for Inhibitors of Inflammasome Signaling: IL-1-beta AlphaLISA Primary Screen. THP-1 LPS/ATP IL-1B secretion, AlphaLISA, 16 h; active compounds read low. 4.7% of 360,000 active. activity change, % at 57.5 µM. AID 743279, 2014; in the data active = activity change below about -50%; inconclusive = mostly about -30% to -49%
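THP-1 cells pretreated 1 hr with compounds (up to 57.5 uM final), then stimulated with LPS (250 ng/mL final) plus ATP (1.25 mM final); secreted IL-1B measured by AlphaLISA after 16 hr, decreased signal indicating inhibition.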
DT40 TDP1 CPT: qHTS for Inhibitors of human tyrosyl-DNA phosphodiesterase 1 (TDP1): qHTS in cells in presence of CPT; chicken DT40 Tdp1-/-;hTDP1 cells + 20 nM CPT, ATP luminescence, 48 h; AID 686979, 2013; Potency, µM (top dose mostly 46.2 µM), hits mostly inhibitors; 12% of 420,000 active; note: nearly all actives have a fitted effect of over 55% in size
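Chicken DT40 Tdp1-/- cells stably complemented with human TDP1 were seeded at 400 cells/well in medium containing 20 nM camptothecin, exposed to pin-transferred compounds, and grown at 37 °C for at least 48 hr. Viability was read as ATP luminescence.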
DT40 TDP1 no CPT: qHTS for Inhibitors of human tyrosyl-DNA phosphodiesterase 1 (TDP1): qHTS in cells in absence of CPT. DT40 Tdp1-/- hTDP1 cells, no CPT, ATP luminescence, 48 h. Potency, µM (titrated, usually from 46.2 µM), usual class: inhibitors. 15% of 420,000 active; note: nearly all actives have a fitted effect of over 55% in size
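Chicken DT40 Tdp1-/- cells complemented with human TDP1, screened without camptothecin (DMSO vehicle only), 400 cells/well. Compounds pin-transferred, cells incubated at 37 °C for at least 48 hr. Growth read as ATP-dependent luminescence (CellTiter-Glo, 30 min at RT).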
Numbers stand for hits; - = inactive; ? = inconclusive; . = no result given; [ ] = dose if it differs, or a comment. Unless noted, calls come from the whole dose curve; as a rule, active = well fitted inhibition curve with a large enough effect; inconclusive = small, poorly fitted or top-dose-only effect; inactive = flat fitted curve, though single readings scatter.

SMILES	D3 ag	D3 antag	ClpP mod	IL-1B inflam inh	DT40 TDP1 CPT	DT40 TDP1 no CPT
CC1CCCCN1CCNC(=O)c1ccc(Cn2c(SCc3ccccc3)nc3cccnc32)cc1 (centres undefined)	-	.	25µM	.	?	?
CN1CCN2c3ncccc3Cc3ccccc3C2C1 (centres undefined)	-	-	-	-	-	-
Cc1ccc2c(c1)N(C(=O)N1CCC(C(=O)NCc3ccccc3C)CC1)CC(C)O2 (centres undefined)	-	.	-	.	21µM	16µM
O=C(CCN1C(=O)/C(=C\c2ccccc2)SC1=S)N1CCOCC1	-	-	.	-63.2	8.2µM	10.3µM
CCOc1ccc(-n2c(=O)c3sccc3n(CC(=O)NCCc3ccc(OC)c(OC)c3)c2=O)cc1	-	-	-	-	-	-
O=C1C(=Cc2ccc(F)cc2)CCc2ccccc21	-	-	-	-	16.4µM	20.6µM
COc1cc(C2CC(=O)Nc3n[nH]c(-c4ccccc4)c32)cc(OC)c1OC (centres undefined)	-	-	-	-	8.2µM	14.6µM
CCc1nnc(SCc2cc(C)ccc2C)c2cc3sc(C)cc3n12	-	.	-	.	?	?
CNC(=O)C1Cc2c(-c3ccc4c(c3)OCO4)ccnc2O1 (centres undefined)	-	-	-	-	-	-
CS(=O)(=O)c1ccc(Nc2nc(C(N)Cc3ccc(F)cc3)cs2)cc1 (centres undefined)	-	-	-	-	16.4µM	20.6µM
Cc1nc(Nc2cccc(O)c2)c2oc3ccccc3c2n1	-	-	-	-	?	13µM
C=C[C@@H]1c2cc(C)ccc2N(S(=O)(=O)c2ccc(C)cc2)[C@H](c2ccc(OC(C)=O)cc2)C1(C#N)C#N	-	?	-	-	4.6µM	5.8µM
CCOc1ccc(-n2c(SCC(=O)Nc3cc(C)on3)nc3c([nH]c4ccccc43)c2=O)cc1	-	-	?	-	?	-
COc1ccc(NC(=O)CSc2oc(-c3ccco3)nc2S(=O)(=O)c2ccccc2)c(OC)c1	-	.	-	.	?	?
O=C(C[C@@H]1C/C=C/CC[C@H](Cc2ccc(F)cc2)C(=O)OC[C@@H](Cc2ccccc2)NC1=O)N[C@H](CO)Cc1ccccc1	-	-	-	-	?	?
Cc1ccc(C(NC(=O)Nc2ccccn2)C(Cl)(Cl)Cl)cc1F (centres undefined)	-	-	.	-	?	21µM
Cn1ccc2c(N3CCCC3)cc3c(c21)C1CCC3O1 (centres undefined)	-	-	-	-	?	?
CC1=C(c2ccc(C(C)C)cc2)S(=O)(=O)N=C1N1CCC(C(=O)NCCc2ccco2)CC1	-	.	-	.	23µM	?
C=CCNC(=S)Nc1sc2c(c1C(N)=O)CCCC2	-	?	.	-	?	?
NNC(=O)c1n[nH]c2c1CC(C1CCCCC1)CC2 (centres undefined)	-	-	-	-	5.17µM	5.8µM
Cc1nc2cnc(N3CCOCC3)nc2n(C2CC2)c1=O	.	.	.	.	-	-
C=CCN1C(=O)C(O)(CC(=O)c2ccc(OC)cc2OC)c2cc(Br)ccc21 (centres undefined)	-	-	-	-	?	?
O=C(c1ccccc1F)N1CCC2CC1c1cc(N3CCCCC3)ccc12 (centres undefined)	-	-	-	-	?	18.4µM
O=C(N/N=C/C=C\c1ccccc1[N+](=O)[O-])c1cccs1	-	-63.9	-	-	?	?
COc1ccc(C=C2CCc3ccccc3C2=O)cc1	-	-	-	-	?	?
SMILES	D3 ag	D3 antag	ClpP mod	IL-1B inflam inh	DT40 TDP1 CPT	DT40 TDP1 no CPT
COc1cccc(CN(C)C(=O)c2cc(COc3ccc4ncccc4c3)on2)c1	-	-	.	-	3.26µM	2.91µM
CCN(Cc1ccccc1)c1ccc(/C=N/NC(=O)c2cccc(S(=O)(=O)N3CCOCC3)c2)cc1	-	-	-	-	?	13µM
COc1ccc(OC)c(S(=O)(=O)N2CCCC(C)C2)c1 (centres undefined)	-	-	-	-	-	-
CCc1cccc(NC(=O)Cn2nc(C)c3sc4ccccc4c3c2=O)c1	-	.	-	.	-	-
O=C(c1[nH]c(C(F)(F)F)nc1-c1ccccc1)N1CCN(C/C=C/c2ccccc2)CC1	-	-	-	-	-	-
CCCC(=O)Nc1nc2ccc3nc(C)sc3c2s1	-	-	-	-	-	?
OC(Cc1cccnc1)c1ccccc1 (centres undefined)	-	-	-	-	-	-
COC(=O)CSc1n[nH]c(-c2cccnc2)n1	-	-	-	-	-	-
COc1cc2c(cc1OC)C(COc1cccc(C(F)(F)F)c1)NCC2 (centres undefined)	-	?	-	-	21µM	?
O=C(O)c1cccc(NC(=S)N/N=C/c2cccnc2)c1	-	-	.	-	-	-
Cc1nnsc1C(=O)Oc1ccc(C#N)cc1	-	.	-	.	-	-
CCCS(=O)(=O)c1c(S(=O)(=O)CCC)c2cc(C(C)(C)C)ccn2c1C(=O)c1ccc(OC)c(OC)c1	-	.	-	.	?	?
Cc1ccc2[nH]c3c(=O)n(CCc4cnc[nH]4)cnc3c2c1	-	-	16µM	-	-	-
COc1ccc(CN2C(=O)C(CC(=O)NCCCCc3ccccc3)CC(C(=O)N(C)C)=C2C)cc1 (centres undefined)	-	-	-	-	?	18.4µM
CCOC(=O)C1(CCc2ccccc2)CCN(C(=O)C2CCOCC2)CC1	-	-	.	-	-	?
Cc1ccc(CN2CCN(c3ccccc3)CC2)o1	-	?	.	-	-	?
CC(C)(C)OC(=O)N1CCC2(CC1)Oc1ccc(F)cc1C(=O)C21CC(c2ccccc2)=NO1 (centres undefined)	-	-	-	?	23µM	?
CC(=O)N=c1sc(S(N)(=O)=O)nn1C	-	-121	-	-	-	-
CCOc1ccc(NC(=S)NNC(=O)c2ccc(Br)cc2)cc1	-	-	.	-64	-	?
COc1cccc(CCNc2ncnc3sc(C(=O)N4CCOCC4)c(C)c23)c1	.	.	.	.	-	-
CC1CC(C)CN(S(=O)(=O)CC23CCC(CC2=O)C3(C)C)C1 (centres undefined)	-	-	.	-	-	-
O=C(CSc1cn(CC(=O)N2CCCCC2)c2ccccc12)NCc1ccccc1	-	.	-	.	?	?
Cc1ccc(S(=O)(=O)c2ncccc2[N+](=O)[O-])cc1	-	-90	-	-102	1.2µM	0.65µM
COc1cc(/C=N/NC(=O)c2ccc(CN3C(=O)c4cccc5cccc3c45)cc2)cc(OC)c1O	-	-	-	-	13µM	?
CSc1nc2c(sc3ccccc32)c(=O)n1Cc1ccc(C)cc1	-	.	-	.	21µM	16µM

From PubChem
